Screens: PubChem BioAssay, National Center for Advancing Translational Sciences (NCATS)
Rows were chosen to be rich in hits. Some 8.8% of all compounds tested hit in one or more screens of this group.
KB-V1 cytotox = kills drug-selected multidrug resistant KB-V1 cells. KB-V1 MDR cells viability, CellTiter-Glo, 72 h. Potency, µM (top dose mostly 46.1 µM), most hits filed as cytotoxic. actives 3.4% (n = 400,000). AID 1347076; also: potency is read from the fitted curve at half-maximal effect; nearly all actives have a fitted effect of over 60% in size
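Luminescent ATP read-out (CellTiter-Glo, 10 min) measures survival of drug-selected KB-V1 MDR cells after 72 h, 37 degrees C compound exposure. Medium: phenol-red-free DMEM, 10% FBS. Values from fitted concentration-response curves.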
HT1080 IDH1KD tx = HT-1080 IDH1 knockdown cell toxicity (counter line) | HT-1080 IDH1 knockdown viability, ATP luminescence, 48 h | Potency, µM (top dose mostly 46.1 µM), without a hit: top-dose activity, negative = toxicity, actives largely listed as cytotoxic | actives 2% (n = 360,000) | AID 686971;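 also: potency is read from the fitted curve at half-maximal effect; 0% = DMSO wells and -100% = cell-free medium wells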
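Using the IDH1-knockdown HT-1080 line run in the same batch and compound series as the NT line, viability after 48 h at 37 °C was determined by CellTiter-Glo luminescence and expressed as % activity.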
IL1B secr inh = blocks inflammasome-driven IL-1 beta release | actives 4.7% (n = 360,000) | activity change, % at 57.5 µM | THP-1 LPS/ATP IL-1B secretion, AlphaLISA, 16 h; hits give low values | AID 743279; in the data active = activity change below about -50%; inconclusive = mostly about -30% to -49%
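Secreted IL-1B measured by AlphaLISA bead assay after 16 h compound exposure of THP-1 cells; compounds (final up to 57.5 uM) added 1 h before LPS (250 ng/mL) and ATP (1.25 mM) stimulation; lower signal means less secretion.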
HT1080NT lethal = kills 2HG-producing HT-1080-NT fibrosarcoma cells. HT-1080-NT fibrosarcoma viability, CellTiter-Glo ATP luminescence, 48 h. Potency, µM (top dose mostly 46.1 µM), for inactives: at the highest dose activity, negative = less viability, most hits filed as cytotoxic. actives 1.6% (n = 360,000). AID 686970;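 also: NT is the 2HG producing partner of a matched IDH1 knockdown line; potency is read from the fitted curve at half-maximal effect; 0% = DMSO-treated cells and -100% = media-only wells without cells; nearly all actives have a fitted effect of over 55% in size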
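Viability by CellTiter-Glo luminescence after 48 h compound exposure at 37C of HT-1080-NT cells (750/well, RPMI, 5% FBS). % activity scaled between DMSO wells and medium-only wells, then curve-fitted and categorized by curve class.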
KB-3-1 tox = kills parental KB-3-1 adenocarcinoma cells | KB-3-1 viability, CellTiter-Glo ATP luminescence, 72 h | Potency, µM (highest dose often 46.1 µM), usual class: cytotoxic | actives 1.4% (n = 400,000) | AID 1347075; also: potency is read from the fitted curve at half-maximal effect; nearly all actives have a fitted effect of over 60% in size
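Luminescent ATP read-out (CellTiter-Glo) measures survival of drug-naive KB-3-1 cells after 72 h compound exposure at 37 °C. Titration series was screened from lowest to highest concentration, with DMSO vehicle plates as background controls.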
* marks the source's active call; other numbers are inactive results; i = inactive; ? = inconclusive; · = not tested or not shown; [ ] = dose if it differs, or a comment. Unless noted, calls follow the shape of the dose curve; as a rule, active = well fitted curve in the direction sought with a large enough effect; inconclusive = small, poorly fitted or top-dose-only effect, or another doubt; inactive = no such curve, though single readings can be large; an effect the other way counts as inactive or inconclusive. Unless noted, % is scaled to controls: 0 for no effect and ±100 for the full control effect.

SMILES | KB-V1 cytotox | HT1080 IDH1KD tx | IL1B secr inh | HT1080NT lethal | KB-3-1 tox
O=C(Nc1ccccc1C(=O)Nc1nnc(C(F)(F)F)s1)c1ccccc1Cl | ? | 10µM* | -73* | 10µM* | 21µM*
CCCCOc1ccc(C(O)(CC)CCN2CCOCC2)cc1 (stereo not drawn) | ? | -15% | ? | -13% | i
O=C(COCc1cc(-c2cccs2)on1)NCc1cccc(Cl)c1 | i | · | · | · | i
CC(C)COc1ccc(C(=O)Nc2scc(-c3ccc(Cl)cc3Cl)c2C(N)=O)cc1 | 3.7µM* | 8% | -3 | 18% | 3.3µM*
CC1(OC(=O)C2CCCC2)C(=O)C=C2C=C(c3ccsc3)N(C3CCCCC3)C=C2C1=O (stereo not drawn) | i | -4% | -10 | 0% | 21µM*
CCc1nc2c(OCC(=O)C(C)(C)C)cccn2c1N(C)C(=O)Nc1ccccc1OC | i | 10% | 12 | 15% | i
CCc1cc2c(=O)c(-c3cnn(-c4ccccc4)c3)c(C(F)(F)F)oc2c(CN(C)C)c1O | 1.8µM* | 1% | 13 | 7% | i
CC[n+]1c(/C=C/Nc2ccccc2)sc2ccccc21 | ? | -19% | -102* | -9% | ?
C=CCN1C(=O)S/C(=C\c2ccc3c(c2)n(C)c(=O)n3C)C1=O | 18µM* | 6% | 2 | 9% | i
CCc1ccc(OCC(=O)Nc2ccc(Cl)c(-c3nc4ncccc4o3)c2)cc1 | i | · | · | · | i
Cn1nc(C(C)(C)C)cc1C(=O)N1CCCCC1c1cc(C(=O)Nc2ccccc2)no1 (stereo not drawn) | i | 2% | -19 | -4% | i
NC(=O)c1cc(N2C(=O)C=CC2=O)ccc1Cl | i | 16µM* | 0 | ? | i
Cc1ccc(S(=O)(=O)Nc2ccccc2F)cc1C(=O)NNC(=O)c1ccccc1O | ? | -3% | 30 | -14% | i
Cc1ccc(S(=O)(=O)/N=C(\N)Nc2nc(C)c3cc(C)c(C)cc3n2)cc1 | i | 7% | -2 | 14% | i
O=S1(=O)C[C@H](N2CCOCC2)[C@@H](COCc2ccccc2)N1 | i | 9% | -9 | 20% | i
Oc1ccc(C[C@@H]2CNCCN2CC2CCCCC2)cc1 | i | -4% | -21 | -26% | i
O=C(Nc1nccs1)c1cnc2sccn2c1=O | ? | 9% | 31 | 2% | i
Cc1ccc(C(=O)Nc2nc(-c3ccccn3)cs2)s1 | i | ? | 178 | -28% | i
CC(C)(C)NC(=O)C(c1cc2ccccc2o1)n1c(-c2ccc(-c3ccccc3)cc2)nc2ccccc21 (stereo not drawn) | ? | ? | 13 | ? | i
CCOC(=O)c1ccc(Nc2ncnc3c2cnn3C)cc1 | i | 16%[9.24 µM] | -14 | -5% | i
CCCOc1ncnc2c1[nH]c1ccc(OC)cc12 | 15µM* | -10% | 2 | -18% | ?
Cc1ccc(-c2noc(CCCC(=O)N3CCOCC3)n2)cc1 | i | 2% | 21 | -1% | i
CCN(CC)CCCN(Cc1cc2cc3c(cc2[nH]c1=O)OCO3)C(=S)Nc1ccc(OC)cc1 | i | -14% | -71* | 3% | ?
COc1cccc(CNc2nc3cc(-c4ccc(C)cc4)sc3c(=O)n2C)c1OC | 12µM* | ? | 85 | -1% | ?
O=C1Cc2ccccc2C(=O)N1Nc1ccccc1 | i | 18% | 13 | -17% | i
SMILES | KB-V1 cytotox | HT1080 IDH1KD tx | IL1B secr inh | HT1080NT lethal | KB-3-1 tox
Cc1ccc(NC(=O)CN2C(=O)c3ccccc3S2(=O)=O)cc1C | i | -15% | 21 | -4% | i
Cn1c(CNC(=O)c2ccco2)nnc1SCC(=O)c1ccc(Br)cc1 | i | -2% | -11 | -3% | i
COc1cc2c(cc1OC)CN(C(=O)CCC(=O)c1ccc(F)cc1)CC2 | ? | ? | 46 | ? | 16µM*
O=C(c1ccccc1)N1CCN(c2ncnc3c2cnn3-c2ccccc2)CC1 | i | -7% | 3 | -11% | i
O=C(Nc1ccc(Cc2ccncc2)cc1)c1ccc(Cl)c([N+](=O)[O-])c1 | ? | 3%[9.24 µM] | -73* | -17% | ?
Cc1ccc(CS(=O)(=O)c2nc3c(c(N(C)C)n2)CCCC3)cc1 | ? | -21% | -79* | -11% | ?
CCOC(=O)N1CCN(c2nnc(-c3ccc(C)cc3)c3ccccc23)CC1 | i | -28% | -67* | -22% | i
O=C(COc1ccccc1Cl)Nc1ccc(NC(=O)c2ccco2)cc1 | i | 6% | -59* | 9% | i
COc1ccccc1NS(=O)(=O)c1cc(NC(=O)c2ccc(Cl)nc2)ccc1Cl | 8.2µM* | ? | -63* | ? | ?
C/C(=N\NC(=O)Cn1c(C)nc2ccccc21)c1cccs1 | 15µM* | -26% | -3 | ? | i
O=C(NC(=S)N1CCN(c2ccc([N+](=O)[O-])cc2)CC1)c1ccccc1F | 21µM* | 23% | -10 | 5% | i
COc1cccc2sc(Nc3nc(-c4cc5ccccc5oc4=O)cs3)nc12 | 8.2µM* | 2.1µM* | 59 | 5.2µM* | ?
COC(=O)C[C@H]1C[C@H]2c3cc(NC(=O)C4CCC4)ccc3O[C@H]2[C@H](CO)O1 | i | 6% | -3 | -4% | i
O=C(NCCCc1ccccc1)c1ccc(F)cc1 | i | 0% | -16 | -4% | i
CC(CCN1C(Nc2ccccc2)=NC[C@@H]1C)c1ccccc1 (stereo partly drawn) | i | 13% | -5 | 6% | i
CC(C)c1ccc(CNc2nc(NCC3CC3)nc3ccsc23)cc1 | ? | 18µM* | -30 | 23µM* | ?
CCN1CCN(c2nc(Nc3ccccc3)nc(N)c2[N+](=O)[O-])CC1 | i | 12% | 3 | 12% | i
C(=C\c1nccc2ccccc12)/c1ccc(N2CCOCC2)cc1 | ? | · | · | · | i
O=C(c1cc(COc2ccc(F)cc2Cl)on1)N1CCCC(OCc2cccnc2)C1 (stereo not drawn) | 9.2µM* | -11% | -29 | 1% | i
CCOc1ccccc1NC(=O)c1cc2cc(C)ccc2n1C | 8.2µM* | · | · | · | ?
Cc1ccc2c(c1)-c1onc(C(=O)N(C)c3ccc(F)cc3)c1CO2 | i | · | · | · | i
CN(C)S(=O)(=O)N(CC(=O)NCCSCc1ccccc1)c1ccccc1 | i | -5% | 13 | -5% | i
Cc1cc(C)c(S(=O)(=O)N2CCN(C(=O)CCn3nc(C)c(C)c3C)CC2)c(C)c1 | ? | -9% | -84* | -14% | i
CCc1c(C)nc(SC(C(=O)O)c2ccccc2)c(C#N)c1C (stereo not drawn) | i | 1% | 9 | 7% | i
